Measured values reported in paper PMC7862700, “An all-to-all approach to the identification of sequence-specific readers for epigenetic DNA modifications on cytosine”.

Columns and labels:
Assay in all cases: DAPPL (digital affinity profiling via proximity ligation, sequencing); 10 mM Tris-HCl pH 7.5, 50 mM NaCl, 1 mM DTT, 4% glycerol, room temperature, 30 min; GST-TFs on glutathione beads, 16-mer random dsDNA library, 0.1% formaldehyde crosslink after washing; high values mean tight binding
FEV = molecular target: T1, FEV (Homo sapiens, UniProt Q99581 1-238); conditions: protein: recombinant; tags: N-terminal GST; dsDNA, one strand shown
T1 sequence: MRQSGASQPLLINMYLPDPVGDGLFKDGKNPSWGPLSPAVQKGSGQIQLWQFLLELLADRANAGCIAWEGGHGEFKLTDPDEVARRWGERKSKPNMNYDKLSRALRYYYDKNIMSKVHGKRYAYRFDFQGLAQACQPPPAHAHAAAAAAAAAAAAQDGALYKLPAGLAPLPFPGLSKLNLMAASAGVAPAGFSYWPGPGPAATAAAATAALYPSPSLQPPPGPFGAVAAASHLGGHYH
Procedure, shortened: (§1)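 Pools of DNA-barcoded human transcription factors, expressed in yeast as GST fusions on glutathione beads and combined with a tag-only sample, were incubated with 200 nmole of a 16-mer random double-stranded DNA library. Incubation took 30 min at room temperature in Tris/NaCl/DTT/glycerol buffer and was followed by washing, 0.1% formaldehyde crosslinking, proximity ligation (BsaI/T4 ligase, 1 h, 37 °C), PCR amplification and sequencing on an Illumina NextSeq500. Binding signal is the ratio of a hexamer's read frequency for a factor to its frequency for the tag-only sample.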

ETV5 = ETV5 (Homo sapiens, UniProt P41161 1-510); conditions: protein: recombinant; tags: N-terminal GST; dsDNA, one strand shown
Procedure, shortened: as §1

HSF1 = HSF1 (Homo sapiens, UniProt Q00613 1-529); conditions: protein: recombinant; tags: N-terminal GST; chain copies: 3; dsDNA, one strand shown
Procedure, shortened: as §1

SPIC = molecular target: T2, SPIC (Homo sapiens, UniProt Q8N5J4 1-248); conditions: protein: recombinant; tags: N-terminal GST; dsDNA, one strand shown
T2 sequence: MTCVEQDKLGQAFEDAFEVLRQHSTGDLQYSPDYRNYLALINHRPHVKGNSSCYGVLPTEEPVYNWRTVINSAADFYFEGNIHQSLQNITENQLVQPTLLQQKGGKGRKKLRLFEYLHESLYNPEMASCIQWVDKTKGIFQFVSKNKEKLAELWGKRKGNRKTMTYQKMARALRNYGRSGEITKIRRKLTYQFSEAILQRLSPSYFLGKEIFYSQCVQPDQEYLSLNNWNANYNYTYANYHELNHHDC
Procedure, shortened: as §1

ELF4 = ELF4 (Homo sapiens, UniProt Q99607 1-663); conditions: protein: recombinant; tags: N-terminal GST; dsDNA, one strand shown
Procedure, shortened: as §1

ELK4 = molecular target: T3, ELK4 (Homo sapiens, UniProt P28324-2 1-405); conditions: protein: recombinant; tags: N-terminal GST; dsDNA, one strand shown
T3 sequence: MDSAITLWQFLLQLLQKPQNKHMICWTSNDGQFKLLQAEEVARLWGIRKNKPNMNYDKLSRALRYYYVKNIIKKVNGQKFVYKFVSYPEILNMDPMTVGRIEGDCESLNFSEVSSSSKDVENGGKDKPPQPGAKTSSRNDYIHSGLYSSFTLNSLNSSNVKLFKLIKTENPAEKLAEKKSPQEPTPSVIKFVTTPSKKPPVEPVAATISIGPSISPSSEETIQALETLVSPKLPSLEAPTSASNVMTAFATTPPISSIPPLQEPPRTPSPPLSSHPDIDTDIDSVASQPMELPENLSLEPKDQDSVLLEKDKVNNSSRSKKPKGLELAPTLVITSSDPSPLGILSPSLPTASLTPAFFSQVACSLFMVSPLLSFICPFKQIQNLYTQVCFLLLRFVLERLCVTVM
Procedure, shortened: as §1

ETV2 = molecular target: T4, ETV2 (Homo sapiens, UniProt O00321 1-342); conditions: protein: recombinant; tags: N-terminal GST; dsDNA, one strand shown
T4 sequence: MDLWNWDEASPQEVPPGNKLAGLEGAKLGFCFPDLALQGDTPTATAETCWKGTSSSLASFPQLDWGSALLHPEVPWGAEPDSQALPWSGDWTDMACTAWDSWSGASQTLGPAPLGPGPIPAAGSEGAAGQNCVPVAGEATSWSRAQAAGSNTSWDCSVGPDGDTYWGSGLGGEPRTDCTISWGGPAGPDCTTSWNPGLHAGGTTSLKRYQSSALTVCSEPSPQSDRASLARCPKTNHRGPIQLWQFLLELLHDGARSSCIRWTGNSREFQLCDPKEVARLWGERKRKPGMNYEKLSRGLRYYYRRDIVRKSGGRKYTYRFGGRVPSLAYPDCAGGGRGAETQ
Procedure, shortened: as §1

ELF3 = molecular target: T5, ELF3 (Homo sapiens, UniProt P78545 1-371); conditions: protein: recombinant; tags: N-terminal GST; dsDNA, one strand shown
T5 sequence: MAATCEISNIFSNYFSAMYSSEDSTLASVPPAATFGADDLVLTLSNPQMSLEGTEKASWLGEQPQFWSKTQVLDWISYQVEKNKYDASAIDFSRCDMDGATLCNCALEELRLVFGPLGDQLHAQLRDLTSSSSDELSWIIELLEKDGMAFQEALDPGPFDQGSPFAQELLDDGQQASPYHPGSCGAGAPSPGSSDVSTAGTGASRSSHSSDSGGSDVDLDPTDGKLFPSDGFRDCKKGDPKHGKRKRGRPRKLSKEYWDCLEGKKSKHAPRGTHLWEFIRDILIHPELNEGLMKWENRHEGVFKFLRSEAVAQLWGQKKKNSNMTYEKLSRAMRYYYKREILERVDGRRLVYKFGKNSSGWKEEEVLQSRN
Procedure, shortened: as §1

CRX = CRX (Homo sapiens, UniProt O43186 1-299); conditions: protein: recombinant; tags: N-terminal GST; dsDNA, one strand shown
Procedure, shortened: as §1

ETV1 = ETV1 (Homo sapiens, UniProt P50549 1-477); conditions: protein: recombinant; tags: N-terminal GST; dsDNA, one strand shown
Procedure, shortened: as §1

ERF = molecular target: T6, ERF (Homo sapiens, UniProt P50548 1-548); conditions: protein: recombinant; tags: N-terminal GST; dsDNA, one strand shown
T6 sequence: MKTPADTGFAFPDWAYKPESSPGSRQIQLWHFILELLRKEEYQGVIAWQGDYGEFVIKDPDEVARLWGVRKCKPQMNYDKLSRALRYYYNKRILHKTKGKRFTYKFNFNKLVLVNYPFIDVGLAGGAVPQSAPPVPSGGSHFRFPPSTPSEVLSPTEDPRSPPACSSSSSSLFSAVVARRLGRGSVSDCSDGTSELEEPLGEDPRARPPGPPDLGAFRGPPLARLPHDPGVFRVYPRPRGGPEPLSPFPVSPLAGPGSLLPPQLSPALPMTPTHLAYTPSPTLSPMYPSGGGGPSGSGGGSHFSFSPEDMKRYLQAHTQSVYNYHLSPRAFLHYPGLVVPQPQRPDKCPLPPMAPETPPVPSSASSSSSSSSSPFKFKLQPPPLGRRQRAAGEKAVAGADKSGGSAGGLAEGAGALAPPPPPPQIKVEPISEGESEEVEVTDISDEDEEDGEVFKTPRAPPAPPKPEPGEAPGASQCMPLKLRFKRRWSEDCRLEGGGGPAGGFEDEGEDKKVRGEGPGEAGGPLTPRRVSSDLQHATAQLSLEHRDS
Procedure, shortened: as §1

ETV3L = molecular target: T7, ETV3L (Homo sapiens, UniProt Q6ZN32 1-361); conditions: protein: recombinant; tags: N-terminal GST; dsDNA, one strand shown
T7 sequence: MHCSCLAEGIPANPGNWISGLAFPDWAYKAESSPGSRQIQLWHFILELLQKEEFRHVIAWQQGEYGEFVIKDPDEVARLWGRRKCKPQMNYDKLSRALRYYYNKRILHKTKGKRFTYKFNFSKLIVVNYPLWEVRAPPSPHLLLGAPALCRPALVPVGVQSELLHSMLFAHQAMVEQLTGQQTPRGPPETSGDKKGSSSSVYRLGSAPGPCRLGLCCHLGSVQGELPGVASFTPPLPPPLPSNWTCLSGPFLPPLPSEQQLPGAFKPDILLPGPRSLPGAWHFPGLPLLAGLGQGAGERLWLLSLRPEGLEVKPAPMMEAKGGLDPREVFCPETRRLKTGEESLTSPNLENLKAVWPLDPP
Procedure, shortened: as §1

ETS2 = molecular target: T8, ETS2 (Homo sapiens, UniProt P15036 1-469); conditions: protein: recombinant; tags: N-terminal GST; dsDNA, one strand shown
T8 sequence: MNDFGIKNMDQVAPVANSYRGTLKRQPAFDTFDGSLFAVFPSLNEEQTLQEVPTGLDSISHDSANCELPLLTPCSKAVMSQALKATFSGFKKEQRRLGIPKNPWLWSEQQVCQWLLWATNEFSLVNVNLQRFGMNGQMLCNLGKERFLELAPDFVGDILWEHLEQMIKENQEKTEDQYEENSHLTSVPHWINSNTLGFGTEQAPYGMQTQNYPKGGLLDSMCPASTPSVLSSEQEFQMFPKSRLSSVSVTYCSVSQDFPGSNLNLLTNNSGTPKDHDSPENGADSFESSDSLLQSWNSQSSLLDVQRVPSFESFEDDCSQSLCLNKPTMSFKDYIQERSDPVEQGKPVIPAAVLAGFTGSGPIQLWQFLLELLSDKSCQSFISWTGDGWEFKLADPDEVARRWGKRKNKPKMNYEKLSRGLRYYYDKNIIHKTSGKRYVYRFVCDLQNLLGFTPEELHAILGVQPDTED
Procedure, shortened: as §1

SPDEF = molecular target: T9, SPDEF (Homo sapiens, UniProt O95238 1-335); conditions: protein: recombinant; tags: N-terminal GST; dsDNA, one strand shown
T9 sequence: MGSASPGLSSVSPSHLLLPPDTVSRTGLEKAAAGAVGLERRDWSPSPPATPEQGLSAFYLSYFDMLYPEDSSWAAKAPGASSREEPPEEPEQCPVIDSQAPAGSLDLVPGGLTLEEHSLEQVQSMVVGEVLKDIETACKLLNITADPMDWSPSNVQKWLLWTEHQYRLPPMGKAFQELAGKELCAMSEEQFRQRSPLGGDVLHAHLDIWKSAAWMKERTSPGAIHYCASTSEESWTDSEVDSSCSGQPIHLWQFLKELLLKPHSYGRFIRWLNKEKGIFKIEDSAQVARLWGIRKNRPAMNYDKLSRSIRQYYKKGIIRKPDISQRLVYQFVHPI
Procedure, shortened: as §1

ETV7 = molecular target: T10, ETV7 (Homo sapiens, UniProt Q9Y603 1-341); conditions: protein: recombinant; tags: N-terminal GST; dsDNA, one strand shown
T10 sequence: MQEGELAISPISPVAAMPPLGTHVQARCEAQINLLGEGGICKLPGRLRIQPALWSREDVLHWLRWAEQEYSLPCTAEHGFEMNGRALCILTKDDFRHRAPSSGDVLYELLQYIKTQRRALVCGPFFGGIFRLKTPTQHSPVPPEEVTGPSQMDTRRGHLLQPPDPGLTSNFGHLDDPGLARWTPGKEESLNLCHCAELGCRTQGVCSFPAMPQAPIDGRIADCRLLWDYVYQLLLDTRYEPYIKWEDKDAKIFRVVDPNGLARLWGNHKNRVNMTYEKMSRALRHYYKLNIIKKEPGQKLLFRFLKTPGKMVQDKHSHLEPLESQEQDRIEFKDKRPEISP
Procedure, shortened: as §1

ELF5 = molecular target: T11, ELF5 (Homo sapiens, UniProt Q9UKW6-2 1-255); conditions: protein: recombinant; tags: N-terminal GST; dsDNA, one strand shown
T11 sequence: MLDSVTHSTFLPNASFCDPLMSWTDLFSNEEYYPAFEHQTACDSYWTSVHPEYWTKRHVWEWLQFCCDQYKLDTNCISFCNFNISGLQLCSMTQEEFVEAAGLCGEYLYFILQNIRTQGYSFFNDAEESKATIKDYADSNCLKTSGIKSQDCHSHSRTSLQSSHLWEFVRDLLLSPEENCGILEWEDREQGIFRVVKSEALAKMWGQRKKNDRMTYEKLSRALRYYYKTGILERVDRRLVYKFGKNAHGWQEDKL
Procedure, shortened: as §1

ETV3 = molecular target: T12, ETV3 (Homo sapiens, UniProt P41162-2 1-143); conditions: protein: recombinant; tags: N-terminal GST; dsDNA, one strand shown
T12 sequence: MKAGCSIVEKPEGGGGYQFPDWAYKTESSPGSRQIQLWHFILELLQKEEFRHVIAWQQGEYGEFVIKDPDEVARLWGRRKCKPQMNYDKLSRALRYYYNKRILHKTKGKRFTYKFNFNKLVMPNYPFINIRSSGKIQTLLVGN
Procedure, shortened: as §1

ETV6 = ETV6 (Homo sapiens, UniProt P41212 1-452); conditions: protein: recombinant; tags: N-terminal GST; dsDNA, one strand shown
Procedure, shortened: as §1

Chain of ETV1 (P50549 whole entry): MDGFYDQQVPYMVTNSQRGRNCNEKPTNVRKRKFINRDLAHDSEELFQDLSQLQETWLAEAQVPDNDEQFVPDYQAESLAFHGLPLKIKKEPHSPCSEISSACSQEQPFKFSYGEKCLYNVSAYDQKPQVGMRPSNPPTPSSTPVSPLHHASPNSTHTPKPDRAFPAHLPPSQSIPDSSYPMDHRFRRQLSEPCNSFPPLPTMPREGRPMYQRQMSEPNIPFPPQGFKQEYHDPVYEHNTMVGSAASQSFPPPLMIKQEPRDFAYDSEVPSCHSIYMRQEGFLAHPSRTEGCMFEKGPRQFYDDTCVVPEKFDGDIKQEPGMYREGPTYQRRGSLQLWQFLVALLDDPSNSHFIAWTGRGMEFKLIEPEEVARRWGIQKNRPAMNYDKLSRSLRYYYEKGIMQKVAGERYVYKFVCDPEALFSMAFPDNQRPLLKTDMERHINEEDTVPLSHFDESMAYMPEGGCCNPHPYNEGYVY
Chain of ETV6 (P41212 whole entry): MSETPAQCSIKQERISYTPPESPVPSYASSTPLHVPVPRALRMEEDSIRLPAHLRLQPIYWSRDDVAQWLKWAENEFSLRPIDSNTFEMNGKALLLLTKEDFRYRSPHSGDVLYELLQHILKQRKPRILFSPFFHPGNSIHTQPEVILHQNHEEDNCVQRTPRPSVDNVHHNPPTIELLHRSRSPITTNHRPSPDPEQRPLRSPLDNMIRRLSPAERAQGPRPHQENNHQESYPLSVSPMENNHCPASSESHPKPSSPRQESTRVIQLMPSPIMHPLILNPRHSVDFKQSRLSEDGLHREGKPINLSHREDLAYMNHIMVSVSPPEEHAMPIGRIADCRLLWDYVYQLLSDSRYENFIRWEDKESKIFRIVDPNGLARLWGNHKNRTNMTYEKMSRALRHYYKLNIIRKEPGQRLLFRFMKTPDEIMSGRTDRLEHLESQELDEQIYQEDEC
Chain of CRX (O43186 whole entry): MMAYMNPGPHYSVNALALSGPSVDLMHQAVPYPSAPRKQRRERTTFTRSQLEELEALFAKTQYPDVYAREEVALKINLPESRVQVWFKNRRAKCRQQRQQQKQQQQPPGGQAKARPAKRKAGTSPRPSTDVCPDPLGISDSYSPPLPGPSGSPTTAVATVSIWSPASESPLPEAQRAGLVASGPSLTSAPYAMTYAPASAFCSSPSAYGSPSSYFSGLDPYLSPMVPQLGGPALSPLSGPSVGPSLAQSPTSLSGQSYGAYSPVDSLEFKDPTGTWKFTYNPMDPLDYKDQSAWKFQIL
Chain of ELF4 (Q99607 whole entry): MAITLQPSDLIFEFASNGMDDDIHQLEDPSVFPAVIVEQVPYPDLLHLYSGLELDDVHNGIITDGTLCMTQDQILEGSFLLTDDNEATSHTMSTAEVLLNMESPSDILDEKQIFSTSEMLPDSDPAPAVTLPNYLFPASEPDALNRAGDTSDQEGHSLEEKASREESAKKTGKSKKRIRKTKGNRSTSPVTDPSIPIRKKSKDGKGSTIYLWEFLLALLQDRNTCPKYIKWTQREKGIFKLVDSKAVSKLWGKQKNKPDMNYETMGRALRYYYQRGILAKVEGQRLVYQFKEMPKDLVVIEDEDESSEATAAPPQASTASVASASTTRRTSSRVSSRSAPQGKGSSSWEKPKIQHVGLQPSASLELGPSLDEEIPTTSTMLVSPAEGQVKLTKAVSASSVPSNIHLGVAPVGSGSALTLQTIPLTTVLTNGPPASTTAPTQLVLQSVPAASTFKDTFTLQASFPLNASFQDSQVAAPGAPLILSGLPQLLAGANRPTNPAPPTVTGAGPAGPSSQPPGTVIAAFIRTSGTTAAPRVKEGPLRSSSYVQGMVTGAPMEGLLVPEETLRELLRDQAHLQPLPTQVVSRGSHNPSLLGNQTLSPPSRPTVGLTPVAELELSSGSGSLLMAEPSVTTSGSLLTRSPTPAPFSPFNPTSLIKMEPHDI
Chain of HSF1 (Q00613 whole entry): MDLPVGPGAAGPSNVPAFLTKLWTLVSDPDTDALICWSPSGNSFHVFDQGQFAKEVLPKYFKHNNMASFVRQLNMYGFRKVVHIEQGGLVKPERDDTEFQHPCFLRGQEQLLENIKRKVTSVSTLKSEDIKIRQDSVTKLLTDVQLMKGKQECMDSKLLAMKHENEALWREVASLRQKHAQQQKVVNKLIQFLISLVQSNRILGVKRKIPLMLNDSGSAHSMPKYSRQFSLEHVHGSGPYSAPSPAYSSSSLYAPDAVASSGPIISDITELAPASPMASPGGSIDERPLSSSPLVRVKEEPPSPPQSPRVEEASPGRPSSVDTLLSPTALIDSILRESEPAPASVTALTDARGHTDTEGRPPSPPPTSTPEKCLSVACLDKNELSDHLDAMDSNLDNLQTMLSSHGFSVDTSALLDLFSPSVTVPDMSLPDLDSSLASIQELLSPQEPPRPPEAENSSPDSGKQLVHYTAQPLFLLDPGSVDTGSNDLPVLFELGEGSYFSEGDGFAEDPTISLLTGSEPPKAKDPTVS
Chain of ETV5 (P41161 whole entry): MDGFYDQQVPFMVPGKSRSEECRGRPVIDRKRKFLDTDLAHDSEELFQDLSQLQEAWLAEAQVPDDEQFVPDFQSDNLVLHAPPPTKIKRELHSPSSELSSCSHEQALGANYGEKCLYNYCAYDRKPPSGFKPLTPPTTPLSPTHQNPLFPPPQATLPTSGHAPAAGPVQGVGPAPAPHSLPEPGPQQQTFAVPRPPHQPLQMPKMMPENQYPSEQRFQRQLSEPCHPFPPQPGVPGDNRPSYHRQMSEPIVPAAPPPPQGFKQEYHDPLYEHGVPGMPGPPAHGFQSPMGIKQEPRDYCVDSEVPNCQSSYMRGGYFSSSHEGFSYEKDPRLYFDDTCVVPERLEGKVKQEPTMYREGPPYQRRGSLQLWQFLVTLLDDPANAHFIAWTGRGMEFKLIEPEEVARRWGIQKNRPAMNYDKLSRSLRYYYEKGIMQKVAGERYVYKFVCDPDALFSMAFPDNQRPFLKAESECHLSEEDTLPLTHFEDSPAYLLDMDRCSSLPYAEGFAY

ATATCT
binding signal (FEV): 1.15 fold enrichment (6-mer frequency, TF over GST control) | binding signal (ETV5): 1.1 fold enrichment (6-mer frequency, TF over GST control) | binding signal (HSF1): 1.26 fold enrichment (6-mer frequency, TF over GST control) | binding signal (SPIC): 1.1 fold enrichment (6-mer frequency, TF over GST control) | binding signal (ELF4): 1.17 fold enrichment (6-mer frequency, TF over GST control) | binding signal (ELK4): 1.2 fold enrichment (6-mer frequency, TF over GST control) | binding signal (ETV2): 1.3 fold enrichment (6-mer frequency, TF over GST control) | binding signal (ELF3): 1.21 fold enrichment (6-mer frequency, TF over GST control) | binding signal (CRX): 1.39 fold enrichment (6-mer frequency, TF over GST control) | binding signal (ETV1): 1.16 fold enrichment (6-mer frequency, TF over GST control) | binding signal (ERF): 1.23 fold enrichment (6-mer frequency, TF over GST control) | binding signal (ETV3L): 1.21 fold enrichment (6-mer frequency, TF over GST control) | binding signal (ETS2): 1.17 fold enrichment (6-mer frequency, TF over GST control) | binding signal (SPDEF): 1.22 fold enrichment (6-mer frequency, TF over GST control) | binding signal (ETV7): 1.2 fold enrichment (6-mer frequency, TF over GST control) | binding signal (ELF5): 1.18 fold enrichment (6-mer frequency, TF over GST control) | binding signal (ETV3): 1.19 fold enrichment (6-mer frequency, TF over GST control) | binding signal (ETV6): 1.14 fold enrichment (6-mer frequency, TF over GST control)
